Source: PubChem BioAssay AID540259 (Broad Institute, 2011)
Measured potencies and affinities stand elsewhere. A number with no mark means an inactive call.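 The calls were made as follows: active = cell killing, meaning signal decrease, with fitted half-maximal dose at or below ten times the top valid tested dose; inconclusive = poor fit, or flat curve with 30 to 70% signal loss; inactive = the rest.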

test: ATP-based viability loss in HeLa cells – cell-based, CellTiter-Glo luminescence, cherry-pick samples, cytotoxicity control for MITF activator project, dose response (AID 540259); conditions: 24 h; series mostly up to 35 µM; activity change, negative = cytotoxicity: at the top concentration;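 also: 0% = DMSO neutral control and -100% = mitoxantrone positive control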

Question: With `CCc1c(C(=O)Nc2ccc(C)c(C)c2)[nH]c(C)c1C(C)=O` as the compound, how does the “activity change, negative = cytotoxicity” value read?
Answer: 0.691%

Question: With `Cn1c(NC(=O)CCC2CCCCC2)cc(=O)n(C)c1=O` as the compound, how does the “activity change, negative = cytotoxicity” value read?
Answer: -12.8%

Question: With `Cc1nn(-c2ccc(N3CCCCC3)nn2)c(C)c1CCC(=O)Nc1cccc(F)c1` as the compound, how does the “activity change, negative = cytotoxicity” value read?
Answer: 4.81%

Question: For `CC(C)(C)c1csc(NC2=NS(=O)(=O)c3ccccc32)n1`, which “activity change, negative = cytotoxicity” value is on record?
Answer: 4.58%

Question: Which “activity change, negative = cytotoxicity” value does the source give for `CCN1CCN(c2ccc(NC(=O)c3cccc(F)c3)cc2Cl)CC1` here?
Answer: 4.94%

Question: For `COc1ccc(C(=O)c2ccc(CC#N)s2)cc1`, which “activity change, negative = cytotoxicity” value is on record?
Answer: -7.56%

Question: Which “activity change, negative = cytotoxicity” value does the source give for `CC(=O)N1N=C(c2ccc(C)cc2)OC1c1ccc(Br)cc1` (centres undefined) here?
Answer: 1.6%

Question: With `COc1c(C)cccc1C(=O)Nc1ccc(N2CCN(S(C)(=O)=O)CC2)cc1` as the compound, how does the “activity change, negative = cytotoxicity” value read?
Answer: 12.3%

Question: For `Clc1ccc(-c2cc(CSc3ccccc3)on2)cc1`, which “activity change, negative = cytotoxicity” value is on record?
Answer: -6.17%

Question: For `Cc1cccc(OCc2nc(-c3nonc3N)no2)c1C`, which “activity change, negative = cytotoxicity” value is on record?
Answer: -14.2%

Question: For `O=C(NCCSc1ccccn1)c1ccc(Cl)cc1Cl`, which “activity change, negative = cytotoxicity” value is on record?
Answer: -8.41%

Question: For `COc1cccc2[nH]c(=O)c(-c3ccccc3)cc12`, which “activity change, negative = cytotoxicity” value is on record?
Answer: 4.93%

Question: Which “activity change, negative = cytotoxicity” value does the source give for `COC(=O)c1ccc(-c2ccc(Cl)cc2)nc1C` here?
Answer: -3.47%

Question: With `Cc1nc2ccc(NC(=O)Cc3c(F)cccc3Cl)cc2s1` as the compound, how does the “activity change, negative = cytotoxicity” value read?
Answer: 2.92%
